# Results reported in PubChem BioAssay (Tox21).
# A number with no mark means an inactive call. Records with an inconclusive call do not appear. A call without a number means that no potency is given here. Calls of active or inactive are those of the source. Unless noted, the call rests on the fitted dose curve; in most records, active means well fitted curve in the direction sought with a large enough effect in the repeat runs; inconclusive means weak or mixed curves; inactive means no such curve, though single readings can be large; an effect the other way counts as inactive or inconclusive.
# Tests used:
# [1] = qHTS assay to identify small molecule agonists of the hypoxia (HIF-1) signaling pathway (AID 1224846; active means well fitted activation curve with a large enough effect in the signal ratio in the repeat runs, not every such curve was filed as active; the % refers to the signal ratio)
# Procedure, shortened: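 Compounds added to ME-180 cells carrying hypoxia-response-element beta-lactamase reporter (0.5% dialyzed FBS, 5 h preplating), 17 h at 37C; agonist activity detected by CCF4-AM B/G FRET read-out.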
# [2] = qHTS assay to identify small molecule agonists of H2AX - cell viability counter screen (AID 1224847; calls by dose curve; further: top concentration of the series differs between compounds; nearly all actives have a fitted effect of over 30% in size)
# Procedure, shortened: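 We seed wild-type CHO-K1 cells overnight, treat them for 3 hr at 37C with compounds in 15-concentration series, and quantify remaining viability by CellTiter-Glo luminescence.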
# [3] = qHTS RealTime-Glo MT Cell Viability Assay in HepG2 cells - 24 hour (AID 1224867); further: nearly all actives have a fitted effect of over 50% in size
# Procedure, shortened: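 Tox21 10K library screened in qHTS format on HepG2 cells carrying RealTime-Glo reagents. Compounds were added after a 5 h preincubation, and the luminescent signal from continuous culture was measured repeatedly during 40 h treatment.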
# [4] = A CellTox Green Cytotoxicity Assay to monitor cytotoxicity in HEK293 cells - 0 hour (AID 1224869); further: nearly all actives have a fitted effect of over 50% in size
# Procedure, shortened: (§1)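 Fluorescence from a DNA-binding dye excluded by viable cells was measured repeatedly in the same HEK293 wells (600 cells/well) during continuous compound exposure at 37 C. Each assay gives one read point: 0, 8, 16, 24, 32 or 40 h.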
# [5] = qHTS RealTime-Glo MT Cell Viability Assay in HepG2 cells - 40 hour (AID 1224870); further: nearly all actives have a fitted effect of over 50% in size; further: potency means the concentration at half of the fitted maximal effect
# Procedure, shortened: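 Real-time viability: cells seeded at 600 per well together with NanoLuc and cell-permeant prosubstrate, compounds added after 5 h incubation. Luminescence tracked at 0, 8, 16, 24, 32 and 40 h of exposure.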
# [6] = A CellTox Green Cytotoxicity Assay to monitor cytotoxicity in HEK293 cells - 40 hour (AID 1224871); further: nearly all actives have a fitted effect of over 45% in size; further: potency means the concentration at half of the fitted maximal effect
# Procedure, shortened: as §1
# [7] = qHTS RealTime-Glo MT Cell Viability Assay in HEK293 cells - 32 hour (AID 1224868); further: nearly all actives have a fitted effect of over 50% in size; further: potency means the concentration at half of the fitted maximal effect; on activity change, negative = cytotoxic: top concentration of the series differs between compounds
# Procedure, shortened: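 Luminescence generated by NanoLuc from substrate produced by living HEK293 cells served as the viability signal. Each value reflects the reading at its stated time point during continuous 40 h compound exposure at 37 C.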
# [8] = qHTS assay to identify small molecule antagonists of the estrogen related receptor (ERR) signaling pathway from Tox21 library (AID 1224848); further: nearly all actives have a fitted effect of over 50% in size; further: potency means the concentration at half of the fitted maximal effect
# Procedure, shortened: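 ERR cell line, 2,000 cells/well. 6 h settle, then compound (DMSO) added; 18 h at 37 C; ONE-Glo luminescence after 30 min RT.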
# [9] = qHTS assay to identify small molecule agonists of the estrogen related receptor (ERR) signaling pathway from Tox21 library (AID 1224849; calls by dose curve; further: nearly all actives have a fitted effect of over 15% in size)
# Procedure, shortened: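 Luminescent agonist read-out (One-Glo, 30-minute room-temperature incubation) following 18-hour compound treatment at 37 C of the ERR cell line, which had been plated 6 hours before dosing.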
structure (smiles),measurement,setting,value
COC(=O)Nc1ccc(Cl)c(Cl)c1,outcome,[1],inactive
same,outcome,[2],inactive
same,outcome,[3],inactive
same,outcome,[4],inactive
same,Potency,[5],inactive
same,Potency,[6],inactive
CC(C)NNC(=O)c1ccncc1,outcome,[2],inactive
same,outcome,[3],inactive
same,Potency,[7],inactive
same,Potency,[5],inactive
same,Potency,[6],inactive
CN(C)CCCCCCN(C)C,outcome,[2],inactive
same,Potency,[8],inactive
same,outcome,[9],inactive
same,outcome,[3],inactive
same,Potency,[7],inactive
same,outcome,[4],inactive
same,Potency,[5],inactive
same,Potency,[6],inactive
Cc1ccc(C(=O)c2ccc(CC(=O)O)n2C)cc1,outcome,[2],inactive
same,Potency,[8],inactive
same,outcome,[9],inactive
same,outcome,[3],inactive
same,Potency,[7],inactive
same,outcome,[4],inactive
same,Potency,[5],inactive
same,Potency,[6],inactive
CN(C)CCN(C)CCN(C)C,outcome,[1],inactive
same,outcome,[2],inactive
same,outcome,[3],inactive
same,Potency,[7],inactive
same,Potency,[5],inactive
same,Potency,[6],inactive
CCCCCCCC1CCCC1=O (stereo not given),outcome,[1],inactive
same,outcome,[3],inactive
same,Potency,[7],inactive
same,outcome,[4],inactive
same,Potency,[5],inactive
same,Potency,[6],inactive
CCN[C@@H]1C[C@H](N)[C@@H](OC2OC(CN)=CCC2N)[C@H](O)[C@H]1O[C@H]1OC[C@](C)(O)[C@H](NC)[C@H]1O (stereo not given in full),"activity change, negative = cytotoxicity",[3],1.48% [at 0.29 µM]
same,"activity change, negative = cytotoxic",[7],4.65% [at 0.29 µM]
same,cytotoxicity,[4],3.58% [at 0.29 µM]
same,"activity change, negative = cytotoxic",[5],1.76% [at 0.29 µM]
same,cytotoxicity increase,[6],6.9% [at 0.29 µM]
CC[N+](CC)(CC(=O)Nc1c(C)cccc1C)Cc1ccccc1 (tested in a mixture with another compound),outcome,[2],inactive
same,outcome,[3],inactive
same,Potency,[7],inactive
same,outcome,[4],inactive
same,Potency,[5],inactive
same,Potency,[6],inactive
N[C@H](C(=O)O)[C@@H](O)c1ccc(O)c(O)c1,outcome,[1],inactive
same,outcome,[2],inactive
same,outcome,[3],inactive
same,Potency,[7],inactive
same,Potency,[5],inactive
same,Potency,[6],inactive
O=S(=O)(O)c1cccc2c(S(=O)(=O)O)cccc12,outcome,[2],inactive
same,Potency,[8],inactive
same,outcome,[9],inactive
same,outcome,[3],inactive
same,outcome,[4],inactive
same,Potency,[5],inactive
same,Potency,[6],inactive
C[C@H]1[C@H](NC(=O)/C(=N/OC(C)(C)C(=O)O)c2csc(N)n2)C(=O)N1S(=O)(=O)O (stereo in doubt),outcome,[2],inactive
same,outcome,[3],inactive
same,Potency,[7],inactive
same,Potency,[5],inactive
same,Potency,[6],inactive
C[C@@H]1C[C@H]2[C@@H]3C[C@H](F)C4=CC(=O)C(Cl)=C[C@]4(C)[C@@]3(F)[C@@H](O)C[C@]2(C)[C@@]1(O)C(=O)CO,outcome,[1],inactive
same,outcome,[3],inactive
same,Potency,[7],inactive
same,outcome,[4],inactive
same,Potency,[5],inactive
same,Potency,[6],inactive
CC(C)(C)C(=O)c1ccccc1,outcome,[2],inactive
same,outcome,[3],inactive
same,Potency,[7],inactive
same,outcome,[4],inactive
same,Potency,[5],inactive
same,Potency,[6],inactive
CCCc1nn(C)c2c(=O)[nH]c(-c3cc(S(=O)(=O)N4CCN(C)CC4)ccc3OCC)nc12,outcome,[1],inactive
same,outcome,[2],inactive
same,outcome,[3],inactive
same,outcome,[4],inactive
same,Potency,[5],inactive
same,Potency,[6],inactive
O=C(O)Cc1csc(-c2ccc(Cl)cc2)n1,outcome,[2],inactive
same,outcome,[3],inactive
same,Potency,[7],inactive
same,outcome,[4],inactive
same,Potency,[5],inactive
same,Potency,[6],inactive
CCCCOCCOC(=O)CCCCCCCCC(=O)OCCOCCCC,outcome,[2],inactive
same,Potency,[8],inactive
same,outcome,[9],inactive
same,outcome,[3],inactive
same,Potency,[7],inactive
same,outcome,[4],inactive
same,Potency,[5],inactive
same,Potency,[6],inactive
O=Cc1cccc(Br)c1,outcome,[1],inactive
same,Potency,[8],inactive
same,outcome,[9],inactive
same,outcome,[3],inactive
same,Potency,[7],inactive
same,outcome,[4],inactive
same,Potency,[5],inactive
same,Potency,[6],inactive
CCN1CCOCC1,outcome,[1],inactive
same,outcome,[2],inactive
same,outcome,[3],inactive
same,Potency,[7],inactive
same,Potency,[5],inactive
same,Potency,[6],inactive
COc1cc(-c2ccc(=O)[nH]n2)ccc1OC(F)F,outcome,[2],inactive
same,outcome,[3],inactive
same,Potency,[7],inactive
same,outcome,[4],inactive
same,Potency,[5],inactive
same,Potency,[6],inactive
CCCc1ncc(C[n+]2ccccc2C)c(N)n1,outcome,[2],inactive
same,outcome,[3],inactive
same,Potency,[7],inactive
same,outcome,[4],inactive
same,Potency,[5],inactive
same,Potency,[6],inactive
CCN(Cc1ccccc1)c1ccccc1,outcome,[1],inactive
same,Potency,[8],30.3 µM (active)
same,outcome,[9],inactive
same,outcome,[3],inactive
same,Potency,[7],19.3 µM (active)
same,outcome,[4],inactive
same,Potency,[5],inactive
same,Potency,[6],43.1 µM (active)
CCCCCC(=O)OCCc1ccccc1,outcome,[1],inactive
same,Potency,[8],inactive
same,outcome,[9],inactive
same,outcome,[3],inactive
same,Potency,[7],inactive
same,outcome,[4],inactive
same,Potency,[5],inactive
same,Potency,[6],inactive
CNCC(O)c1ccc(O)c(O)c1 (stereo not given),outcome,[2],inactive
same,Potency,[8],inactive
same,outcome,[3],inactive
same,Potency,[7],inactive
same,outcome,[4],inactive
same,Potency,[5],inactive
same,Potency,[6],inactive
O=C(c1ccccc1O)c1ccccc1O,outcome,[1],inactive
same,outcome,[2],inactive
same,outcome,[3],inactive
same,outcome,[4],inactive
same,Potency,[5],inactive
same,Potency,[6],48.5 µM (active)
O=C(O)c1cn(C2CC2)c2cc(N3CCNCC3)c(F)cc2c1=O,outcome,[2],inactive
same,outcome,[3],inactive
same,outcome,[4],inactive
same,Potency,[5],inactive
same,Potency,[6],inactive
Cc1ccccc1N=C(N)N=C(N)N,outcome,[1],inactive
same,outcome,[3],inactive
same,Potency,[7],inactive
same,outcome,[4],inactive
same,Potency,[5],inactive
same,Potency,[6],inactive
O=C(c1ccccc1)C1(O)CCCCC1,outcome,[2],inactive
same,outcome,[3],inactive
same,Potency,[7],inactive
same,outcome,[4],inactive
same,Potency,[5],inactive
same,Potency,[6],inactive
CN(C)[C@@H]1C(=O)C(C(=O)NCN2CCCC2)=C(O)[C@@]2(O)C(=O)C3=C(O)c4c(O)cccc4[C@@](C)(O)C3C[C@@H]12 (stereo not given in full),outcome,[2],inactive
same,outcome,[3],inactive
same,Potency,[7],inactive
same,outcome,[4],inactive
same,Potency,[5],inactive
same,Potency,[6],inactive
[K+],outcome,[2],inactive
same,Potency,[7],inactive
same,outcome,[4],inactive
same,Potency,[5],34.7 µM (active)
same,Potency,[6],inactive
CC[C@H]1OC(=O)[C@H](C)[C@@H](O[C@H]2C[C@@](C)(OC)[C@@H](O)[C@H](C)O2)[C@H](C)[C@@H](O[C@@H]2O[C@H](C)C[C@H](N(C)C)[C@H]2O)[C@](C)(OC)C[C@@H](C)C(=O)[C@H](C)[C@@H](O)[C@]1(C)O,Potency,[8],inactive
same,outcome,[9],inactive
same,outcome,[3],inactive
same,Potency,[7],inactive
same,outcome,[4],inactive
same,Potency,[5],inactive
same,Potency,[6],inactive
Nc1ccccn1,outcome,[1],inactive
same,outcome,[3],inactive
same,Potency,[7],inactive
same,Potency,[5],inactive
same,Potency,[6],inactive
